Inconclusive results are not listed. Entries that show only a call come without a potency. Calls of active or inactive are those of the source. The call rests on the fitted dose curve; in most records, active means well fitted inhibition curve with a large enough effect; inconclusive means small, poorly fitted or top-dose-only effect, or effect the other way; inactive means flat fitted curve, though single readings scatter.
Assay: qHTS for Inhibitors of Plasmodium falciparum (CP250) proliferation (AID 504320)
Conditions: P. falciparum CP250 in erythrocytes, SYBR Green DNA, 72 h; series mostly up to 6.7 µM
Procedure, shortened: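 Parasite growth measured as SYBR Green DNA fluorescence (ex 485, em 535 nm) after overnight lysis following 72 h culture at 37 °C, 0.3% parasitemia, 2.5% hematocrit. Values normalized against DMSO and 0.29 uM artemisinin controls, with plate-stack correction.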

SMILES	Potency
CCCCC1=CC2=C(c3ccco3)C(=O)C(C)(OC(=O)c3ccc(OC)cc3)C(=O)C2=CN1CC1CC1 (centres undefined)	inactive
COC(=O)C[C@H]1c2ccccc2[C@@H]2C(=C[C@@H](C)[C@H]3C(=O)N(O)C(=O)[C@H]32)N1C(=O)OC	inactive
C=CCN1C(=O)CC[C@@]23C1=NC(C(=O)OC)=C(C(=O)OC)[C@@H]2N(C)c1ccccc13	inactive
CCN1C(=NCc2cccc(Cl)c2)N[C@@H](CCc2ccccc2)[C@H](C(=O)OC)[C@H]1C	inactive
CO[C@H](C1CCCCC1)[C@H](C)C=CCC(=O)OCCCc1ccccc1	inactive
COC(=O)CCCC1=CC2=C(c3ccccc3)C(=O)C(C)(OC(=O)C3CCCC3)C(=O)C2=CN1CCCCO (centres undefined)	inactive
COC(=O)N[C@H](C(C(=O)OC)=C(C)NCc1ccccc1)c1ccc(Cl)cc1	inactive
CC=COC(=O)N[C@@H](c1cccc(C)c1)[C@]1(C(=O)OCC)CCCC1=O	inactive
COC[C@H]1O[C@@H](c2c(OC)cc(OC)cc2OC)[C@H](OC)[C@@H](OC)[C@H]1OC	inactive
CCCCC1=CC2=C(c3ccco3)C(=O)C(C)(OC(=O)c3ccc(OC)cc3)C(=O)C2=CN1CCN1CCOCC1 (centres undefined)	inactive
COCCN1C(=O)NC(c2cccc(F)c2)C(C(C)=O)=C1C (centres undefined)	inactive
COC(=O)[C@H]1O[C@@H](c2cc(OC)c(C)c(OC)c2O)[C@H](C)[C@@H](O)[C@@H]1C	inactive
C=C(C)C(O)C=CC=Cc1ccccc1 (centres undefined)	inactive
COC(=O)[C@H]1[C@@H](c2ccccc2)NC(=O)N(Cc2ccccc2)[C@@H]1C	inactive
